The campaign covered roughly 48,000 compounds. About 13,000 (27%) showed an effect of 50% or more. The list shows a part of the results.
Test system: Wolbachia pipientis
Assay: Anti-Wolbachia Cell-Based Screen
Type: functional
Design: scale not given: in the data most compounds retested in dose-response had high values
Settings: 5 µM

SMILES	Percent Effect [%]
Cc1nc(Nc2ccc(Cl)cn2)sc1C(=O)NCCCN1CCCCC1	-4.658
CC(=O)N1CCCC1c1ccc(C(=O)N2CCOCC2)s1 (centres undefined)	-4.925
Cc1nc(C)c(CCNC(=O)NC2CC(=O)N(C(C)(C)C)C2)s1 (centres undefined)	-0.9476
COc1cccc(OC)c1CN1CC(=O)N(c2ccc(C)cc2)CC1C (centres undefined)	7.242
O=C(NC1CCCCC1)[C@H]1CNC[C@@H](COc2cccnc2)C1	11.4
CCS(=O)(=O)NCCCNC(=O)N(C)C(C)c1ccccn1 (centres undefined)	-6.07
OCCCN1CCCC1c1nc(Cc2ccc(F)cc2)no1 (centres undefined)	-4.354
O=C(O)C(F)(F)F.O=C(O)C(F)(F)F.c1csc(CN2CCCC3(COCCN(Cc4c[nH]nn4)C3)C2)c1 (centres undefined)	-6.971
Cc1ccc(CN2C[C@H](N3CCOCC3)[C@@H]3OCCC[C@@H]32)o1.O=C(O)C(F)(F)F.O=C(O)C(F)(F)F	-1.951
O=C(CNc1cccc(S(=O)(=O)C(F)F)c1)Nc1ccccc1	9.714
COc1ccccc1OC1CN(C(=O)C(c2ccccc2F)N(C)C)C1 (centres undefined)	10.69
CC(C)CC(=O)N1CC(=O)c2sc(Nc3ccc(C#N)cc3)nc2C1	99.17
CCc1cc(N[C@@H](CC(C)C)C(N)=O)n2nc(C)c(C)c2n1	1.157
COC[C@@]12CC[C@@H](N3CCOCC3)C[C@H]1CCN(c1cnccn1)C2	11.4
CN1CCc2ncc(CNC(=O)c3cccn3C)n2CC1.O=C(O)C(F)(F)F	-7.758
CC(C)NC(=O)CCN1CCC(C(=O)c2cc(F)ccc2F)CC1	-38.81
COC(=O)c1cccc(-c2nc(CC3CCN(C)CC3)no2)c1	-1.18
COc1c(C2CCCN2C(=O)c2ccc(N(C)C)nn2)c(C)nn1C (centres undefined)	97.2
COCCN1CCCC2(CCN(Cc3noc(C4CCCC4)n3)C2)C1=O (centres undefined)	5.891
COCCNC(=O)[C@H]1C[C@@H]2CCN(c3nncs3)C[C@H]2O1.O=C(O)C(F)(F)F	-6.597
Cc1nn(CC(=O)N2CCN(c3cnccn3)CC2)c(C)c1Cl	4.895
CCS(=O)(=O)N1CCC2(CC(=O)N(c3cccc(C)c3)C2)C1 (centres undefined)	-28.77
CC1CCN(C(=O)c2cnc3cc(C(=O)N(C)C)n(C)c3c2)CC1	124.9
CC(=O)NC[C@@]1(COc2cnccn2)C[C@@H](O)[C@@H](O)C1.Cl	-2.09
Cc1nc(CN(C)C(=O)Nc2cccc(C)c2C)no1	98.94
Cn1nnc2c1C(COCc1ccccn1)CN(C(=O)c1ccsc1)C2.O=C(O)C(F)(F)F (centres undefined)	-2.517

SMILES	Percent Effect [%]
COc1nn(C)c2c1CCCN(C(=O)c1c[nH]cn1)C2	-44.84
O=C(COc1cc(Cl)cc(Cl)c1)NCc1nncn1C1CC1	2.768
Cc1cc(N[C@H](CO)c2ccccc2)n2nc(C)cc2n1	1.495
COCCNC(=O)Cn1c(-c2ccc(Cl)cc2)nc(C)c(CCO)c1=O	140
CC(=O)N1CCN(CC(=O)N2CCN(c3cccc(C)c3)CC2)CC1	-12.32
CCc1cc(C(F)(F)F)c2c(C)nn(CC(=O)O)c2n1	-1.783
O=C1CC[C@H]2CN(Cc3cccc(F)c3)CC[C@H]2N1CCc1c[nH]cn1	-2.492
Cc1ccc(N2CCN(C(=O)CCC(F)(F)F)C(C)C2)cc1 (centres undefined)	17.59
Cc1ccc(CNCc2nnc3n2CCCC3C(F)(F)F)s1 (centres undefined)	-0.9896
CNC(=O)[C@H]1C[C@@H]2CN(S(=O)(=O)c3ccccc3)C[C@@H]2N1C(C)=O	-8.592
Cc1cnn(CCC(=O)N2CCCN(c3cccnn3)CC2)c1	7.961
CS(=O)(=O)CC(=O)N(CCN1CCOCC1)Cc1ccco1	-25.1
Cc1ncsc1CCN(C)C(=O)c1ncccc1O	-5.816
CCN1CCO[C@@H]2CN(C(=O)NCc3ccccc3)CC[C@@H]2C1	91.66
O=C(NC[C@H]1OC[C@@H](NC2CCC(F)(F)CC2)[C@@H]1O)N1CCOCC1	-13.75
CN1CCN(C2CCN(Cc3noc(-c4ccccc4)n3)CC2)C1=O	-0.9175
CC1c2ncc(Cn3cncn3)n2CCN1CC1CCOCC1.O=C(O)C(F)(F)F (centres undefined)	55.37
Cc1ccc(-c2cnc3n2CCN(C)C32CCN(CC3CC3)CC2)cc1.O=C(O)C(F)(F)F.O=C(O)C(F)(F)F.O=C(O)C(F)(F)F	0.5048
COc1ccc(C(=O)O)c(OCC(=O)NC(C)c2ccc(F)cc2)c1 (centres undefined)	-5.25
FC(F)(F)CN1CCC(CNc2nc3ccccc3o2)C1 (centres undefined)	19.02
O=C(O)C(F)(F)F.O=C1COC2(CCN(Cc3ccco3)CC2)CN1CCn1cccn1	4.018
Cc1ccc(N2CC[C@H]3CO[C@H](CN(C)Cc4ccco4)[C@H]3C2)nn1.O=C(O)C(F)(F)F.O=C(O)C(F)(F)F	95.46
Fc1cccnc1OC[C@@]12CCO[C@@H]1CCN(CC1CCOCC1)C2.O=C(O)C(F)(F)F.O=C(O)C(F)(F)F	11.98
CCNC(=O)NCc1ccnc(N(C)C)n1	-21.64
Cc1ccc(C(=O)N(C)Cc2nccn2CC(F)(F)F)cn1	108.9
CN(CC(=O)N1CCC(C(O)c2ccccc2)CC1)c1cnccn1 (centres undefined)	-4.983

SMILES	Percent Effect [%]
Cc1ccc2c(c1)C(N(C)C)CC21CCN(CCO)CC1.O=C(O)C(F)(F)F.O=C(O)C(F)(F)F (centres undefined)	1.059
COCCNC(=O)Cn1nc(C(C)C)c2cnn(C(C)(C)C)c2c1=O	-0.4126
CCn1cc(CN2CCC(CCC(=O)Nc3ccccc3Cl)CC2)cn1	5.103
Cl.Cl.OC(CN1CCN(Cc2cc(F)ccc2F)CC1)C1CC1 (centres undefined)	-0.1352
Cc1noc(C)c1CN1CCN(c2ccnc(-c3ccccc3)n2)CC1	94.83
CN(C)CCOCC1CN(Cc2ccc(F)cc2)Cc2nnn(C)c21.O=C(O)C(F)(F)F.O=C(O)C(F)(F)F (centres undefined)	94.54
c1cncc(CN2CCCCC2c2ccc(Nc3cnccn3)nc2)c1 (centres undefined)	73.84
CN(C)C(=O)COC[C@]12COC[C@H]1CN(Cc1ccccc1)C2.O=C(O)C(F)(F)F	108.4
CCC(C)(CC(=O)OC)NC(=O)c1cccc(F)c1F (centres undefined)	0.5787
CN(Cc1ccco1)C[C@@H]1OC[C@H]2CN(Cc3nccs3)CC[C@H]21.O=C(O)C(F)(F)F.O=C(O)C(F)(F)F	3.908
CC(NC(=O)NCCN1CCCCCC1=O)c1ccc(Cl)s1 (centres undefined)	-4.831
CC(C)n1cnc2c(N3CCCC3)nc(C3CCNCC3)cc21.Cl.Cl	-3.823
CCc1ccc(CNC(=O)CCNS(=O)(=O)c2cn(C)c(C)n2)s1	-8.825
CO[C@@H]1CN(C)S(=O)(=O)[C@@]12CCN(Cc1ccccc1)C2	116.7
Cc1ccc(OC2(C(=O)O)CCN(C(=O)c3nc(C)oc3C)CC2)cn1	-0.6346
OCCc1cc(CC2(NCc3ccc(C(F)(F)F)cc3)COC2)no1	1.711
CSc1ncc(C(=O)N2C[C@H]3CC[C@@H]2CN(Cc2ccccc2)C3)cn1	-11.56
Cc1ccc(CN2CCc3nc(C(C)C)nc(O)c3CC2)s1	101.1
O=C(O)C(F)(F)F.O=C(O)C(F)(F)F.c1cncc(C2COC3(CCN(CC4CCOCC4)CC3)C2)c1 (centres undefined)	107.8
CC(C)(C)S(=O)(=O)CCNC1CSCCc2ccccc21 (centres undefined)	8.355
O=C(N1CCCC1)N1C[C@H]2CC[C@@]3(N=C(c4ccccc4)NC3=O)[C@H]2C1	-1.269
COC(=O)c1cc2c(=O)[nH]c(=O)n(CCc3ccccc3)c2nc1C	-9.313
CCc1nnsc1C(=O)N1CCN(CC(O)CC)CC1 (centres undefined)	-1.027
Fc1ccc(Nc2ccc(C3CCN(Cc4ncc[nH]4)CC3)nc2)nc1	114.5
Cc1ccnc(OC[C@]23COC[C@H]2CN(C(=O)Cc2ccsc2)C3)n1	106.6
N#CCCNC(=O)CN1CC(n2cccn2)C1	139.2

SMILES	Percent Effect [%]
CC(CN1CCOCC1)N(Cc1ccccc1)Cc1ccncc1 (centres undefined)	4.516
N#Cc1cc2c(nc1SCc1cc(O)nc(O)n1)CCCC2	96.26
CN1CCC(N(Cc2ccco2)S(=O)(=O)c2ccc(Br)cc2Cl)CC1	36.62
Cc1ocnc1C(=O)N1CCN(Cc2ccccc2)[C@@H]2CS(=O)(=O)C[C@@H]21	-1.53
Cc1cc(C(=O)N2C[C@@H]3CCCO[C@@H]3[C@H](N3CCOCC3)C2)c(C)[nH]1	5.404
COCC(=O)N[C@H](C)c1onc(-c2ccccc2)c1C(=O)O	-4.041
CC[C@H](C)[C@H](N)C(=O)N1CC(=O)c2sc(Nc3ccc(F)cc3)nc2C1	106.2
CSc1ncc(CNCC2(N3CCCCC3)Cc3ccccc3C2)cn1	-2.025
CS(=O)(=O)N1CCc2nc(NC(=O)Nc3c(F)cccc3F)sc2C1	-13.59
Cc1ccc(CCCC(=O)N2CCC(=O)Nc3cccnc32)s1	9.523
CNC(=O)c1cccc(NCC(=O)Nc2cc(C)nn2C)c1C	11.4
Cc1cnn(CC(=O)N2CCCN(c3ncccc3C#N)CC2)c1	99.25
Cc1ccn(-c2ccccc2NCc2cccnc2C)n1	-1.379
COCCNC(=O)[C@H]1CO[C@H]2CCN(Cc3cccs3)C[C@H]2C1	107.4
COc1c(C2CCCN2C(=O)c2ccc3[nH]cnc3c2)c(C)nn1C (centres undefined)	128.2
CN(C)Cc1cnc2n1CCN(C(=O)Cc1ccc(F)cc1)CC2.O=C(O)C(F)(F)F	-6.028
Cc1ccc(S(=O)(=O)NC[C@H]2OC[C@@H](NCc3cccs3)[C@@H]2O)cc1	7.979
Cc1occc1C(=O)N1Cc2nccn2CC(CN(C)C)C1.O=C(O)C(F)(F)F (centres undefined)	7.658
CCN1CCN2CCCN(S(=O)(=O)c3ccc(C)cc3C)C2C1=O (centres undefined)	0.9872
Cc1cccc(C2(C(=O)NCCCn3cccn3)CC2)c1	-18.04
Cc1nn(C)c(C)c1C1COCCN1C(=O)c1cc(F)ccc1F (centres undefined)	96.87
CSCc1cccc(S(=O)(=O)NCCCO)c1	-5.091
Cn1cnc2c1C(COCC1CCOCC1)CN(c1ncccn1)C2.O=C(O)C(F)(F)F.O=C(O)C(F)(F)F (centres undefined)	-12.76
CC(=O)c1c(N(C)C)ccnc1C(F)(F)F	-9.795
CNS(=O)(=O)CC1CCCN1C(=O)c1ccc2cc[nH]c2c1 (centres undefined)	-9.261
NC(=O)COc1ccc(C(=O)N2CCCC(n3ccnc3)C2)cc1 (centres undefined)	96.26
